Results published in PMC4552634, “A New Set of Chemical Starting Points with Plasmodium falciparum Transmission-Blocking Potential for Antimalarial Drug Discovery” (PLoS ONE, 2015).
Out of some 13,000 compounds screened, about 3,200 (25%) showed an effect of 50% or more. This is one part of the list.

Test system: P. falciparum stage V gametocytes
Parameters: BacTiter-Glo ATP luminescence viability of purified stage V gametocytes in 384-well plates, per cent inhibition versus DMSO
Details: 48 h, 5 µM; inhibitor

Structure (SMILES) | % Inhibition
Cc1c(CNCCCNc2nc3ccccc3[nH]2)sc(C(F)F)c1Br [TCMDC-141323] | 13.37%
N#Cc1ccc(-c2ccc(C(=O)NCCCCN3CCC(c4ccncc4)CC3)cc2)cc1 [TCMDC-135811] | -0.7108%
NC1=NC(c2ccccc2)(c2ccccc2)C(=O)N1CC=Cc1ccccc1 [TCMDC-136505] | -58.42%
Cc1cccc(C)c1NC1=NC(=S)N(c2cccc(Cl)c2)C12CCC(C(C)(C)C)CC2 (stereo not drawn) [TCMDC-124101] | -11.15%
O=C(Nc1ccc([N+](=O)[O-])cc1O)Nc1ccccc1Oc1ccccc1 [TCMDC-139010] | -27.06%
CN1CCCN(Cc2ccc(-c3cccc(NC(=O)c4cccc(C#N)c4)c3)cc2)CC1 [TCMDC-132648] | 64.68%
Cc1c(C)n(C2CCCCC2)c2ncnc(OC3CCN(CC(=O)N4CCCC4)CC3)c12 [TCMDC-124854] | 2.854%
COc1ccccc1CN1CCC(NC(=O)c2ccc(-c3cccc(Cl)c3)s2)CC1 [TCMDC-134356] | -14.44%
COc1ccc(Cl)cc1N1CCN(CCCNC(=O)c2ccc(-c3nc4cc(Cl)c(Cl)cc4[nH]3)c(C)c2)CC1 [TCMDC-140082] | -14.21%
CC(NC(=O)c1ccc(O)c(-c2ccc(Cl)c(Cl)c2)c1)C(=O)NC1CCCCC1 (stereo not drawn) [TCMDC-140823] | 42.42%
COc1ccc(-c2nc(NC(=O)Cc3cccc(OC)c3)sc2C)cc1 [TCMDC-124331] | 95.1%
O=c1c2ccccc2[nH]c2nc3ccccc3c(Nc3ccccc3)c12 [TCMDC-141996] | 28.3%
Cc1[nH]c(C)c(-c2ccc(OCCCCSc3ccncc3)cc2)c(=O)c1Br [TCMDC-135256] | 73.89%
Cc1ccc(F)c(OC2CCN(c3ccc(C(=O)NC4CC4)cn3)CC2)c1 [TCMDC-134036] | 27.07%
CC(C)N1CCC(NC(=O)N2CCCN(c3ncnc4cc(-c5ccccc5)sc34)CC2)CC1 [TCMDC-134391] | 65.6%
OCCN1CCN(Cc2cccc(-c3ccc(-c4nc5ccc(C(F)(F)F)cc5[nH]4)cc3)c2)CC1 [TCMDC-133031] | 3.481%
Cc1cc2nc(-c3ccc(C(=O)NC4CCN(Cc5ccccc5)CC4)cc3)[nH]c2cc1C [TCMDC-140428] | -59.23%
CN(c1ccc(NC(=O)Nc2cc(C(F)(F)F)ccc2F)cc1)c1ccnc(NCCN2CCOCC2)n1 [TCMDC-141590] | 51.14%
CC(=O)Nc1nc(C(=O)Nc2cccc(-c3cccc(-c4nc5c(C)cccc5[nH]4)c3)c2)cs1 [TCMDC-137130] | -6.466%
C=CCOC(=O)N1CCC(CNCc2ccc(-c3cccc(-c4nc5cc(F)ccc5[nH]4)c3)cc2)C1.O=C(O)C(F)(F)F (stereo not drawn) [TCMDC-133044] | 2.158%
CCN(CC)CCCC(C)Nc1ccnc2[nH]c3ccccc3c12 (stereo not drawn) [TCMDC-131826] | 12.54%
COc1c(O)cc2oc(-c3ccc(O)cc3)cc(=O)c2c1O [TCMDC-123942] | 46.88%

Structure (SMILES) | % Inhibition
COc1ccc2nccc(N3C[C@H]4C[C@@H]3CN4CCNCc3ccc4c(n3)NC(=O)CS4)c2n1 [TCMDC-134685] | 4.783%
CSc1cccc(NC(=O)Nc2ccc(I)c(OCCN(C)C)c2)c1 [TCMDC-139123] | 6.817%
O=C(/C=C/c1ccc(F)c(Br)c1)NCCCCCN1CCC(c2c[nH]c3ccccc23)CC1 [TCMDC-139235] | -23.07%
COc1ccc(C(=O)Nc2cc(Br)c3c(c2)CNCC3)cc1C(F)(F)F [TCMDC-139728] | 19.24%
N#CCCN1CCN(Cc2cccc(-c3ccc(-c4nc5ccc(F)cc5[nH]4)cc3)c2)CC1 [TCMDC-133860] | -16.76%
CCCN(CCC)CCCN(CCCN(CCC)CCC)c1cc(C)nc(Nc2ccc(Cl)cc2)n1 [TCMDC-137773] | 63.95%
CCN(CC)CCN(CCCc1ccc(-c2ccc(C(F)(F)F)cc2)cc1)C(=O)Cn1c(CCc2cccc(F)c2F)nc(=O)c2ccccc21 [TCMDC-141253] | 67.3%
NC1CCCN(Cc2cccc(-c3ccc(-c4nc5ccc(F)cc5[nH]4)cc3)c2)C1 (stereo not drawn) [TCMDC-133855] | 20.47%
N#Cc1ccc(NC2(C(=O)N3CCN(c4cccc(Cl)c4)CC3)CC2)c2ccccc12 [TCMDC-136618] | -25.2%
CCc1cccc(NC(=O)/C=C/c2ccc3c(c2)CN(C)CC3)c1 [TCMDC-139241] | 27.65%
Cc1cccc2[nH]c(-c3cccc(-c4ccc(CNCc5ccccc5)cc4)c3)nc12 [TCMDC-132710] | 64.93%
COc1ccc(CNCc2ccc(-c3cccc(-c4nc5ccc(F)cc5[nH]4)c3)cc2)cc1 [TCMDC-132721] | -29.84%
N#Cc1ccc(-c2ccc(C(=O)NCCCCN3CCC(c4cc(Br)c5c(c4O)CCCC5)CC3)cc2)cc1 [TCMDC-135238] | -99.04%
COc1ccc(-c2ccnc(-c3cccc(-c4ccccn4)n3)c2)cc1 [TCMDC-125008] | 155.4%
COc1ccc(NC(=O)NC2CCN(CCCOc3ccnc4cc(Cl)ccc34)C2)cc1OC (stereo not drawn) [TCMDC-136148] | -28.4%
COc1ccc2ncc(C#N)c(CCN3CCC(NCc4ccc5c(n4)NC(=O)CS5)CC3)c2n1 [TCMDC-135188] | -9.823%
Cc1nn(-c2ccccc2)nc1C(=O)NC1CCN(CCNC(=O)c2ccc(Cl)c(Cl)c2)CC1 [TCMDC-141951] | 7.25%
Cc1c(-c2cccc(Br)c2)[nH]c2nc(N)nc(N)c12 [TCMDC-137836] | -91.89%
Cc1cc(-c2cccc(CNCCc3ccc(Cl)cc3)c2)cnc1N [TCMDC-138091] | 14.17%
CC1(C)S(=O)(=O)CC(O)CS1(=O)=O [TCMDC-131669] | 10.31%
CCCCNc1ccc(C(=O)NC2CCN(C[C@H](O)c3ccnc4ccc(OC)cc34)CC2)cc1 [TCMDC-141038] | -7.518%
O=C(NCc1cccc(OC(F)(F)F)c1)c1cnc2c(c1)nc(-c1cnc(-c3ccccc3)[nH]1)n2CCc1cnc[nH]1 [TCMDC-139690] | -64.98%

Structure (SMILES) | % Inhibition
Cc1cc(CNCCCCCNCc2cccc([N+](=O)[O-])c2)ccc1O [TCMDC-140410] | 42.39%
Cc1[nH]c(C)c(-c2ccc(Oc3ccc(Cl)c(Cl)c3)cc2)c(=O)c1Br [TCMDC-137397] | 72.37%
CCCC(C)Nc1nc(C)cc(N[C@@H](Cc2ccccc2)C(=O)NCc2cccc(F)c2)n1 (stereo partly drawn) [TCMDC-134764] | -38.43%
Cc1cc(-c2cccc(CNC3CCN(C)CC3)c2)ccc1S(=O)(=O)NCCc1ccccn1 [TCMDC-132381] | 33.36%
CC1CN(Cc2cccc(-c3ccc(-c4nc5ccccc5[nH]4)cc3)c2)CC(C)O1.O=C(O)C(F)(F)F (stereo not drawn) [TCMDC-133816] | -91.64%
CCN(CC)CCCN(C(=O)Nc1c(Cl)cncc1Cl)c1nc(-c2ccc(F)cc2)cs1 [TCMDC-136666] | -35.52%
O=C(NCCc1ccccc1)c1cc(-c2cccnc2)cnc1NCC1CC1 [TCMDC-136700] | 4.382%
Cc1cnc(NCCc2ccc(F)cc2)nc1N[C@@H](CC(C)C)C(=O)Nc1ccccc1 [TCMDC-134851] | -15.21%
O=C(CNC(=O)c1ccc(O)cc1)Nc1cccc(-c2cccc(-c3nc4ccc(C(F)(F)F)cc4[nH]3)c2)c1 [TCMDC-136816] | 11.2%
CC(C)(C)c1ccc(NC(=O)c2ccc(CN3CCCN(Cc4cccc(Cl)c4)CC3)cc2)cc1 [TCMDC-136432] | -29.42%
Cc1ccccc1C1CCN(C2CCC(NC(=O)c3cncc(-c4ccccc4)c3)CC2)CC1 (stereo not drawn) [TCMDC-134111] | -71.64%
Cc1cc(N[C@@H](Cc2ccccc2)C(=O)NC2CCCC2)nc(Nc2ccccc2)n1 [TCMDC-134856] | 16.45%
O=C(Nc1ccccc1Cc1ccccc1)c1ccccc1C(F)(F)F [TCMDC-123550] | 54.56%
Cc1ccc(CNC(=O)[C@H](Cc2ccccc2)Nc2cc(C)nc(NCCc3ccc(F)cc3)n2)cc1 [TCMDC-134788] | 66.59%
Cc1cc(N)c2cc(NC(=O)/C=C/c3ccc([N+](=O)[O-])cc3)ccc2n1 [TCMDC-139335] | 102.5%
Cc1cccc2nc(-c3ccc(-c4cccc(CNC(C)C)c4)s3)[nH]c12.O=C(O)C(F)(F)F [TCMDC-132743] | 8.329%
CCOc1ccc(NC(=O)c2ccc(CN3CCCN(Cc4cccc(O)c4)CC3)cc2)cc1 [TCMDC-136436] | 8.028%
COc1ccc(-c2cc(C(=O)N3CCc4ccccc43)c3ccccc3n2)cc1OC [TCMDC-123715] | -27.24%
COc1ccc(NC(=O)N2CCCN(CCCCCNC(=O)/C=C/c3ccc(Cl)cc3)CC2)cc1Cl [TCMDC-136103] | -49.97%
CC[C@H]1CN2CC[C@@H]1C[C@H]2[C@H](O)c1cc[n+]([O-])c2ccc(OC)cc12 [TCMDC-142004] | 8.307%
Cc1noc(C)c1-c1cccc(CNCc2cccc(-c3csc(-c4nc5ccccc5[nH]4)c3)c2)c1 [TCMDC-133047] | -19.47%
CN1CCN(Cc2ccc(-c3ccc4c(Nc5ccc(Oc6ccccc6)cc5)ccnc4c3)o2)CC1 [TCMDC-138402] | 53.53%
